According to PubChem BioAssay (Tox21):
Records with an inconclusive call do not appear. Entries that show only a call come without a potency. Values without a mark were called inactive. Active and inactive are the calls of the source. Calls come from the whole dose curve; as a rule, active = well fitted cell-killing curve with a large enough effect in the repeat runs; inconclusive = weak or mixed curves, or effect the other way; inactive = flat fitted curve, though single readings scatter.

Experiment: Nuclear factor erythroid 2-related factor 2/antioxidant responsive element (Nrf2/ARE) small molecule agonists: qHTS cell viability counter screen in human keratinocytes (AID 1919968); note: nearly all actives have a fitted effect of over 55% in size
Settings: KeratinoSens HaCaT ARE cells viability, CellTiter-Fluor, 24 h; series mostly up to 92.4 µM
Description: U.S. Tox21 Program National Center for Advancing Translational Sciences [NCATS] Division of Preclinical Innovation [DPI] U.S. Environmental Protection Agency [EPA] National Institutes of Environmental Health Sciences [NIEHS] National Toxicology Program [NTP] U.S. Food and Drug Administration [FDA] Tox21 Assay Overview: Oxidative stress has been implicated in the pathogenesis of a variety of diseases ranging from cancer to neurodegeneration. The antioxidant response element (ARE) signaling pathway plays an important role in the amelioration of oxidative stress. The KeratinoSens (Givaudan, Switzerland) is an in vitro test method which quantifies luciferase induction as a measure of activation of Keap1-Nrf2-antioxidationt/electrophile response element (ARE) dependant pathway in HaCaT human keratinocytes stably transfected with a selectable plasmid. The KeratinoSens assay is a cell-based assay with a reporter cell line to detect potential skin sensitizers by their ability to induce the Nrf2/ARE-response. The activation of the report gene under culture conditions can be detected by ONE-Glo Luciferase Assay System (Promega, Madison, WI). This cell line has been used to screen the Tox21 10K compound library to identify agonists that induce oxidative stress. The cytotoxicity of the Tox21 compound library against the KS-ARE cell line was tested in parallel by measuring the cell viability using CellTiter- Fluor assay system (Promega, Madison, WI) in the same wells.
Tox21 Assay Protocol Summary: HaCaT derived cell line KeratinoSens were dispensed at 1,500 cells/5uL/well in 1536-well white wall/solid bottom plates using a Multidrop Combi (ThermoFisher Scientific, Waltham, MA) dispenser. After the assay plates were incubated at 37 C/5% CO2 for 5 h, 23 nL of compounds dissolved in DMSO, positive controls or DMSO only was transferred to the assay plate by a pintool workstation (Kalypsys, San Diego, CA). The plates were incubated at 37 C/5% CO2 for 23 h, followed by addition of 1uL/well of CellTiter-Fluor reagent into the assay plates using a Flying Reagent Dispenser (Aurora Discovery, San Diego, CA) for cell viability readout that measures cytotoxicity. After 1 h incubation at 37 C/5% CO2 the fluorescence intensity was measured using a ViewLux (PerkinElmer, Shelton, CT) plate reader.
Potency is the fitted concentration of half-maximal effect.

| SMILES | Potency | activity change, negative = cytotoxicity |
| --- | --- | --- |
| CN(C)CCN(Cc1ccsc1)c1ccccn1 | inactive | – |
| CCCCCCCCCCCCOC(=O)c1ccc(O)cc1 | 43.6 µM (active) | – |
| CC1=C2[C@@H]([C@H](C)CC[C@H]2/C=C(\C)C(=O)O)[C@H](O)C1 | inactive | – |
| CC(=O)c1ccc(C(C)=O)cc1 | inactive | – |
| CC(CC(=O)O)CC(C)(C)C (stereo not given) | inactive | – |
| C[C@@H]1O[C@@H](O[C@@H]2[C@@H](O)[C@H](OCCc3ccc(O)c(O)c3)O[C@H](CO[C@@H]3O[C@H](CO)[C@@H](O)[C@H](O)[C@H]3O)[C@H]2OC(=O)/C=C/c2ccc(O)c(O)c2)[C@H](O)[C@H](O)[C@H]1O | inactive | – |
| c1ccc(-c2nn[nH]n2)cc1 | inactive | – |
| NS(=O)(=O)c1cc(-c2nn[nH]n2)c(NCc2cccs2)cc1Cl | inactive | – |
| Cc1ccc(S(=O)(=O)NC(=O)NN2CC3CCCC3C2)cc1 (stereo not given) | inactive | – |
| COc1ccc(C(=O)Nc2nc3ccccc3c(NCc3ccccc3)c2C#N)cc1 | inactive | – |
| CCCCCCCC[Si](OCC)(OCC)OCC | inactive | – |
| C[Si](NC1CCCCC1)(NC1CCCCC1)NC1CCCCC1 | inactive | – |
| CCOc1ccccc1O | inactive | – |
| CCN(CCC#N)c1ccc(N=Nc2ccc([N+](=O)[O-])cc2)cc1 | inactive | – |
| COC(=O)CCc1ccc(OCC(O)CNC(C)C)cc1 (stereo not given) | inactive | – |
| O=C(NCCc1c[nH]c2ccccc12)c1cccnc1 | inactive | – |
| Nc1ccc(S(=O)(=O)Nc2ccnn2-c2ccccc2)cc1 | – | 8.64% [at 19 µM] |
| Nc1ccc(C(=O)OCC(O)CO)cc1 (stereo not given) | inactive | – |
| CCCCCCCCCCCC | inactive | – |
| Cc1cc(C(C)(C)C)cc(C)c1CC1=NCCN1 | inactive | – |

| SMILES | Potency | activity change, negative = cytotoxicity |
| --- | --- | --- |
| CCCNC(C)C(=O)Nc1ccccc1C (stereo not given) | inactive | – |
| CCCCCCCCCCOCC(O)CN (stereo not given) | 37.6 µM (active) | – |
| CCCC(=O)c1cc(O)c(O)cc1O | 9.69 µM (active) | – |
| COC(=O)c1c(C)cc(O)c(C)c1O | inactive | – |
| Cc1c(NC(C)C)c(=O)n(-c2ccccc2)n1C | inactive | – |
| COc1ccc(CCN(C)CCCC(C#N)(c2cc(OC)c(OC)c(OC)c2)C(C)C)cc1OC (stereo not given) | inactive | – |
| CCOC(=O)COC(=O)c1ccccc1C(=O)OCC | inactive | – |
| NC(=O)Nc1ccc(Cl)c(Cl)c1 | inactive | – |
| NS(=O)(=O)c1cc2c(cc1Cl)NC(C(Cl)Cl)NS2(=O)=O (stereo not given) | inactive | – |
| Cc1nccn1CC1CCc2c(c3ccccc3n2C)C1=O (stereo not given) | inactive | – |
| O=C(O)c1cc(-c2ccc(F)cc2F)ccc1O | inactive | – |
| CC(=O)Nc1ccc(C)c(Cl)c1 | inactive | – |
| CCCCCCCCCCCCCCCCCC(=O)OCCCCCCCCCCCCCC(C)C | inactive | – |
| C=CCOc1c(Br)cc(C(C)(C)c2cc(Br)c(OCC=C)c(Br)c2)cc1Br | inactive | – |
| SC1CCCCC1 | inactive | – |
| C=C(C)C(=O)OC1CC(C)CC(C)(C)C1 (stereo not given) | inactive | – |
| Cc1cc2c(s1)Nc1ccccc1N=C2N1CCN(C)CC1 | inactive | – |
| CN1Cc2cc(C(=O)N3CCC(C4CCNCC4)CC3)ccc2N[C@@H](CC(=O)O)C1=O | inactive | – |
| CCCCOCCOC(=O)COc1ccc(Cl)cc1Cl | inactive | – |
| CC(C)C(O)C(C)(C)CO (stereo not given) | inactive | – |
